High-throughput results (PubChem BioAssay)
mHTT-CaM PPI inh: mutant huntingtin-calmodulin interaction inhibitors – biochemical, AlphaScreen, primary screen. inhibition, % at 15 µM. AID 1671202, 2021. 3.6% of 190,000 active. AlphaScreen His-mHTT/GST-CaM binding, luminescence;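 further: 0% = both proteins with DMSO and 100% = one protein alone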
Pf apPOL inh: Pf-apPOL inhibitors, biochemical, fluorescence; inhibition, % at 10 µM; 0.25% of 210,000 active; Recombinant Pf-apPOL, molecular beacon fluorescence, 1.5 h
An asterisk follows results filed as active; i = inactive; · = no result given; + = active, no number. Most compounds without a hit are left out; they make up all but 3.6% or so of the library. No stated cut-off is given here; in the data, active means inhibition above about 50%; inactive means the rest.

SMILES	mHTT-CaM PPI inh	Pf apPOL inh
c1cc2ccc(CN3CCCCC3c3nncn3CC3CC3)cc2[nH]1 (stereo not drawn)	13	6
O=C(NCCCN1CCOCC1)c1cc2nc(-c3cccs3)cc(C(F)(F)Cl)n2n1	25	-4
Cc1ccc(CNC(=O)C2CCCN(c3nc4c(s3)c(C)nn4-c3ccccc3)C2)cc1 (stereo not drawn)	-9	4
CCOc1ccc(N2COc3ccc(Br)cc3C2)cc1	84*	-1
O=C1/C(=C/c2cc(Br)cc([N+](=O)[O-])c2O)Sc2ccccc21	45	20
CCOCCCNC(=O)C1(C)CCC(=O)N1c1cccc(C)c1C (stereo not drawn)	0	-6
Cc1cccc(Nc2nc(-c3ccc(C)c(C)c3)cs2)c1	55*	-7
Cc1ccc(C(=O)N2CCc3c(c(-c4nc(-c5ccccc5)no4)nn3C)C2)cc1	4	-4
COc1ccccc1C(NC(=O)C(C)C)c1cc(Cl)c2cccnc2c1O (stereo not drawn)	48	-8
Oc1ccc(Cl)c2c1NC(c1ccc(Cl)cc1)C1CC=CC21 (stereo not drawn)	100*	-3
CCOc1cc(CN2CCN(Cc3ccccc3[N+](=O)[O-])CC2)ccc1OC	9	6
CCn1cc(-c2nc(C)c(C(=O)N3CCOCC3)s2)c2cccnc21	9	0
CC(C)(C)C(=O)Nc1nnc(SCC(=O)Nc2ccccc2F)s1	-9	1
Cc1ccc(NC(=O)c2ccc(NCC3CCCO3)c([N+](=O)[O-])c2)cc1 (stereo not drawn)	3	-8
Cc1cc(OCC(O)CN2CCN(Cc3ccc4c(c3)OCO4)CC2)ccc1Cl (stereo not drawn)	90*	-8
O=C(Nc1ccc(CN2CCCCC2)cc1)C1CCCN(C(=O)c2cccc(Cl)c2)C1 (stereo not drawn)	33	-1
O=C(O)c1cc(Br)cc2c1NC(c1ccc(F)cc1)C1CC=CC21 (stereo not drawn)	95*	8
COc1ccc(-c2csc(Nc3ccc(S(N)(=O)=O)cc3)n2)cc1	52*	-4
CCn1c(C2CCN(Cc3ccccn3)C2)nc2cccnc21 (stereo not drawn)	100*	-44
CCOc1ccccc1NC(=O)c1c(NCc2sccc2C)sc2c1CCC2	41	-17
O=C(CSc1cn(Cc2cccc(F)c2)c2ccccc12)N1CCCCC1	27	3
COCCNC(=O)C1CCN(Cc2cc3ccccc3n2Cc2cccc(F)c2)CC1	63*	-3
Nc1ccc(-c2cc(-c3ccccc3)nc(-c3ccc(N)cc3)n2)cc1	8	-6
CCCCN(CCCC)Cc1c(O)ccc2c1OC(=Cc1ccco1)C2=O	32	11
Cc1ccc(Nc2nccc(C3CCCN(C(=O)Cc4cccs4)C3)n2)cc1 (stereo not drawn)	63*	-5
SMILES	mHTT-CaM PPI inh	Pf apPOL inh
CC1CCN(C(c2ccc(N(C)C)cc2)c2cc(C(C)(C)C)c(O)c(C(C)(C)C)c2)CC1 (stereo not drawn)	66*	-7
Cc1cccc(N2CCN(C(=O)/C=C3\Sc4ccccc4NC3=O)CC2C)c1 (stereo not drawn)	28	4
Cc1ccc(C2CC(c3ccc(Br)cc3)=NN2C(=O)CCC(=O)O)cc1 (stereo not drawn)	18	4
CCCC1c2cccn2CCN1C(=O)Nc1ccc(C)c(Cl)c1 (stereo not drawn)	80*	-7
Cc1cc(C)cc(OCCCn2cc(/C=C3/C(=N)N4C=CSC4=NC3=O)c3ccccc32)c1	37	-8
CCN(C)c1ccc(/C=C2/C(=O)N(c3ccc(C)c(C)c3)N=C2C)cc1	58*	0
CCOc1ccc(C(=O)NCCC2CCN(C(=O)c3ccc(C)cc3)CC2)cc1	19	-2
Cc1ccc(-n2nc3c(c2NC(=O)C2CCCC2)CSC3)c(C)c1	22	-4
CN(C)c1ccc(C=Nc2ccc(S(N)(=O)=O)cc2)cc1[N+](=O)[O-]	2	-1
COc1cc(O)c(C(CCN2CCCC2)c2ccc3c(c2)OCO3)c(OC)c1 (stereo not drawn)	31	-2
N=C1S/C(=C\c2ccc(-c3ccc(F)cc3F)o2)C(=O)N1c1nccs1	5	0
O=C1OC(c2cccs2)=N/C1=C/c1cccc([N+](=O)[O-])c1	5	-2
CCN(CC)c1ccc(/C=C2/N=C(c3ccc(F)cc3)OC2=O)cc1	1	-4
Nc1nc(SCC(=O)OCc2ccccc2)[nH]c(=O)c1NC(=O)c1ccc(F)cc1	-18	-4
COc1ccc(-c2cn3ccn(-c4ccc(F)cc4)c(=O)c3n2)cc1	-8	0
O=C1OCCN1C(=O)[C@H]1[C@H](c2ccc([N+](=O)[O-])cc2)C(c2cccc(Cl)c2)=NN1c1ccccc1	55*	-1
N/C(=N\OS(=O)(=O)c1ccc(Cl)cc1)c1ccccn1	+	4
O=C1NN(c2cccc(C(F)(F)F)c2)C(=O)/C1=C/c1ccc([N+](=O)[O-])o1	98*	-1
Cc1cc(C)c(NS(=O)(=O)c2c(C)n[nH]c2C)c(C)c1	0	-7
Cc1ccccc1NC(=O)N1CC=C(c2cn(C(C)C)c3ncccc23)CC1	27	-6
Brc1cccc(-c2noc(CSc3nccn3-c3ccccc3)n2)c1	63*	0
O=C(CSc1nc(=O)[nH]c2c1CCCC2)NCc1ccc2c(c1)OCO2	-10	0
CC(=O)Nc1cc(C(=O)NCc2ccccc2Br)c2ccc(C)nc2c1	55*	33
C=CCNC(=O)c1sc2cc(C)ccc2c1Cl	-11	-7
COc1ccc(NC(=O)C2CN(S(C)(=O)=O)CC23CCCCC3)cc1F (stereo not drawn)	7	6
SMILES	mHTT-CaM PPI inh	Pf apPOL inh
COc1cccc(C2=NN(C(=O)CN3CCCCC3)C(c3ccccc3C)C2)c1 (stereo not drawn)	61*	-5
C=CCOc1ccc(C=Nc2ccc(C(C)C)cc2)c(O)c1	2	4
CCOc1ccc(NC(=O)C2CCCN(c3nnc4ccc(Cl)cn34)C2)cc1 (stereo not drawn)	3	-8
O=c1[nH]c2ccc(Cl)cc2c(-c2ccccc2)c1N1CCOCC1	·	-18
O=C(Cc1cccc(F)c1)Nc1nnc(C2CC(=O)N(c3ccccc3)C2)o1 (stereo not drawn)	41	-5
COc1cc(OC)c(C2C(C#N)=C(N)SC(N)=C2C#N)cc1OC	71*	·
O=C(NCCC(O)c1ccc2c(c1)OCO2)C(=O)NC1CCCC1 (stereo not drawn)	0	-1
Cc1c(Cl)cccc1NC(=O)Cn1ccc2sccc2c1=O	-4	0
COc1ccc(OC)c(Nc2nc3nonc3nc2Nc2ccc(F)cc2)c1	14	5
Cn1c(Cl)cnc1C1CC(=O)c2cc(Cl)ccc2O1 (stereo not drawn)	16	0
Cc1ccc(NCC(O)Cn2c(C)c(C)c3ccccc32)cc1C (stereo not drawn)	71*	-2
COc1ccccc1N1CCN(CC(=O)Nc2ccc(OC(F)(F)F)cc2)C1=O	-10	-12
Cc1ccc(-n2cnc3cc(C(=O)NC4CCCC4)ccc32)c(C)c1	11	34
Cc1nnc(SCC(=O)Nc2ccccc2)s1	-4	3
O=C1C=C2c3ccccc3CC3(CCCC3)N2C1=O	84*	0
COc1cc(Br)cc(C=Nc2ccc(-c3nc4ncccc4o3)cc2)c1O	20	1
COC(c1cccs1)c1c(C)[nH]c2ccccc12 (stereo not drawn)	60*	4
CC(NC(=O)c1cn2c(n1)CSCC2)c1ccc(F)cc1 (stereo not drawn)	93*	-6
CC(C)CC(=O)Nc1cccc(NC(=O)c2cccs2)c1	-2	0
Cc1ccc(C2=NNC(C)(C3(C)NN=C(c4ccc(C)cc4)S3)S2)cc1 (stereo not drawn)	41	·
